Here are results for five compounds from PubChem BioAssay.

The nature of assay [1]: small molecules captured by biotinylated probe aFSTL3 – biochemical, small-molecule microarray, fluorescence 635/667, stem cell growth factor project, primary screen (AID 1064).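 Further: measures binding of the biotinylated anti-FSTL3 antibody to printed compounds.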 The following applies: higher = more signal.
Assay [2] in a line: binders from COS7 lysate, DM2A8 probe, primary screen, torsin A project, cell lysate, small-molecule microarray, fluorescence 635/667 (AID 1065). The note with it: higher = more signal, COS7 lysate expressing mutant human TOR1A.
Assay [3] is described as follows: small molecules captured by biotinylated probe aFGF2 – biochemical, small-molecule microarray, fluorescence 635/667, stem cell growth factor project, primary screen (AID 1067).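 Further: measures binding of biotinylated aFGF2 protein to printed compounds on slides; z-score merges feature fluorescence and signal-to-noise across triplicate slides.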 The following applies: higher = more signal.
The nature of assay [4]: small molecules captured by biotinylated probe aFGF10 – biochemical, small-molecule microarray, fluorescence 635/667, stem cell growth factor project, primary screen (AID 1071).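 Further: score merges 667 nm spot intensity and signal to noise from triplicate slides.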 The following applies: higher = more signal.
Assay [5] addresses Neurogenic locus notch homolog protein 2 (Homo sapiens) (UniProt Q04721). As to the kind of experiment: small molecules binding Notch2 protein – biochemical, small-molecule microarray, 635 nm fluorescence, stem cell growth factors, primary screen (AID 1073). The following applies: higher = more signal.
In assay [6] the target is Pro-neuregulin-1, membrane-bound isoform (Homo sapiens) (UniProt Q02297). As to the kind of experiment: small molecules binding neuregulin-1 protein – biochemical, small-molecule microarray, fluorescence 635/667, psychiatric disease protein project, primary screen (AID 1075).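 Further: score combines 667 nm spot fluorescence with signal to noise.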 The following applies: NRG1 binding, 635 nm fluorescence, higher = more signal.
Chain of Pro-neuregulin-1, membrane-bound isoform (Homo sapiens) (Q02297 whole entry, looked up, the tested form may be a part, canonical isoform): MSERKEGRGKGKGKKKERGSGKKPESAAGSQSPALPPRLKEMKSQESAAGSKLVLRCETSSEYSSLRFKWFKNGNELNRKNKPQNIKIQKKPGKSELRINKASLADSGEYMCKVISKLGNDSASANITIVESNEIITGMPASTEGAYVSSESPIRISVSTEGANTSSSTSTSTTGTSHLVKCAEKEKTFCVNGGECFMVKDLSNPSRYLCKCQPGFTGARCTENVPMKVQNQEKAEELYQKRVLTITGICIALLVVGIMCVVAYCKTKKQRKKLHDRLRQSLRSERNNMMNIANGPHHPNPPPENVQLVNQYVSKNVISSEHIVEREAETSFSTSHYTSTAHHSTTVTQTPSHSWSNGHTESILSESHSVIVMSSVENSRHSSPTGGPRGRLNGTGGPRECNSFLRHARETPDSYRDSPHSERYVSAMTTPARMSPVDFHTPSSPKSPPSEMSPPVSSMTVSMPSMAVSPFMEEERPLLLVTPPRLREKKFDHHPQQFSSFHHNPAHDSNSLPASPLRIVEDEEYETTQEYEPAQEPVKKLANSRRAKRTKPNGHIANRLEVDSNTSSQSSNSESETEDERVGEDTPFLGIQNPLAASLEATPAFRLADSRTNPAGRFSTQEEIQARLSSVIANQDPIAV
In assay [7] the test system is Neuregulin-1 EGF-like domain. Kind of assay: small molecules binding NRG1 EGF domain – biochemical, small-molecule microarray, 635 nm fluorescence, primary screen (AID 1081).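 Further: binding of the protein to compounds printed on small-molecule microarray slides.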 The following applies: higher = more signal.
Assay [8] is described as follows: FRG1 expression reporter modulators in myotubes – cell-based, C2C12 myotubes, firefly/Renilla luciferase, luminescence, FRG1 inhibition for FSHD, primary screen (AID 1084). The following applies: FRG1 promoter luciferase, higher = more signal, called active from +8 up or from −8 down.
Assay [9] is described as follows: small molecules captured by biotinylated probe aFST – biochemical, small-molecule microarray, fluorescence 635/667, stem cell growth factor project, primary screen (AID 1086).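 Further: score merges 667 nm fluorescence with signal-to-noise of each printed compound spot.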 The following applies: higher = more signal.
Assay [10] in a line: binders of probe aHhip on microarray, primary screen, stem cell growth factor project, biochemical, small-molecule microarray, fluorescence 635/667 (AID 1087).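 Further: score merges spot fluorescence at 667nm with spot signal to noise ratio.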 The note with it: higher = more signal.
Assay [11] has as its system PRMT1 (protein arginine N-methyltransferase 1). Kind of assay: small molecules binding arginine methyltransferase PRMT1 – biochemical, small-molecule microarray, 635 nm fluorescence, primary screen (AID 1088).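 Further: binding of Prmt1 protein to compounds spotted on small-molecule microarray slides.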 The following applies: higher = more signal.
A short description of assay [12]: growth effects on S. cerevisiae YJM789 – YJM789 clinical isolate, OD600, 24 h, basal, primary screen (AID 1089).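 Further: growth of clinical yeast isolate S. cerevisiae YJM 789 seeded 1000 cells per well; test concentration not given here.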 The following applies: higher = more signal, called active from +8 up or from −8 down.
The nature of assay [13]: S. pombe growth modifiers, basal conditions – strain 972, OD600, 24 h, no modulator, primary screen (AID 1090).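 Further: basal condition with compound alone and no growth modifier present; test concentration not given here.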 The note with it: S. pombe 972 growth, higher = more signal, called active from +8 up or from −8 down.
Assay [14] can be described thus: budding yeast growth modifiers under rapamycin – strain BY4716, OD600, 96 h, primary screen (AID 1091). Further: test concentration not given here. The following applies: S. cerevisiae BY4716 + rapamycin, higher = more signal, called active from +8 up or from −8 down.
The target of assay [15] is Torsin-1A-interacting protein 2 (Homo sapiens) (UniProt Q8NFQ8). Kind of assay: small molecules binding lysate-expressed LULL1 – cell lysate, human LULL1 lysate, 635/667 nm fluorescence, primary screen (AID 1092).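 Further: probe is lysate of COS7 cells overexpressing human LULL1; score merges per-feature 667 nm fluorescence with signal-to-noise.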 The note with it: small-molecule microarray, hLULL1 lysate binding, 635 nm fluorescence; higher = more signal.
Chain of Torsin-1A-interacting protein 2 (Homo sapiens) (Q8NFQ8 whole entry, looked up): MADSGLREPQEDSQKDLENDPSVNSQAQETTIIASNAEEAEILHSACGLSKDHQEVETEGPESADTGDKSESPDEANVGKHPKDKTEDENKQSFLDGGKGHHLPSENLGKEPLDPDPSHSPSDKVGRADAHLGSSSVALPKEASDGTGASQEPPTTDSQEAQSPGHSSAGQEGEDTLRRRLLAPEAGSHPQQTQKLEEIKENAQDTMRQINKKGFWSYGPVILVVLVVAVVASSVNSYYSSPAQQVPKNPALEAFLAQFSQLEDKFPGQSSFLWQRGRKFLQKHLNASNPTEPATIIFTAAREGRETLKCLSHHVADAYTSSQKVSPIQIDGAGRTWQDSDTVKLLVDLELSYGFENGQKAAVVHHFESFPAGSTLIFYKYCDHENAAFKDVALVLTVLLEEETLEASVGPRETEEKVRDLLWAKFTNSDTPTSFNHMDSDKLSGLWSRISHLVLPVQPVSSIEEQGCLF
The nature of assay [16]: optical density change of DRC41 E. coli – strain DRC41, OD650, 24 h, E. coli filamentation project, primary screen (AID 1093).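 Further: MC1000 strain lacking acrAB efflux and sulA so SOS filamentation is blocked; test concentration not given here.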 The following applies: E. coli DRC41 growth, higher = more signal, called active from +8 up or from −8 down.
The nature of assay [17]: probe aLefty2 binding to arrayed compounds – biochemical, biotinylated probe, 635/667 nm fluorescence, primary screen (AID 1094).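 Further: score merges spot fluorescence near 667 nm with spot signal-to-noise ratio.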 The following applies: small-molecule microarray, higher = more signal.
For assay [18], the system named is Noggin (protein binding on small-molecule microarray). As to the kind of experiment: small molecules binding Noggin protein – biochemical, 635/667 nm fluorescence, primary screen (AID 1095).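 Further: score merges 667 nm feature fluorescence with signal to noise over triplicate slides.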 The following applies: 635 nm fluorescence, higher = more signal.
Assay [19] addresses Neurogenic locus notch homolog protein 3 (Homo sapiens) (UniProt Q9UM47). Kind of assay: small molecules binding NOTCH3 protein – biochemical, 635/667 nm fluorescence, primary screen (AID 1096). The note with it: small-molecule microarray, 635 nm fluorescence, higher = more signal.
Assay [20] can be described thus: probe aEGFR binding to arrayed compounds – biochemical, biotinylated probe, 635/667 nm fluorescence, primary screen (AID 1097).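 Further: probe is a biotinylated anti-EGFR antibody binding compounds printed on slides; score combines fluorescence near 667 nm and signal to noise of each spot.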 The following applies: small-molecule microarray, higher = more signal.

SMILES strings stand for the structures. Calls of active or inactive are those of the source.

Chain of Neurogenic locus notch homolog protein 3 (Homo sapiens) (Q9UM47 whole entry, looked up): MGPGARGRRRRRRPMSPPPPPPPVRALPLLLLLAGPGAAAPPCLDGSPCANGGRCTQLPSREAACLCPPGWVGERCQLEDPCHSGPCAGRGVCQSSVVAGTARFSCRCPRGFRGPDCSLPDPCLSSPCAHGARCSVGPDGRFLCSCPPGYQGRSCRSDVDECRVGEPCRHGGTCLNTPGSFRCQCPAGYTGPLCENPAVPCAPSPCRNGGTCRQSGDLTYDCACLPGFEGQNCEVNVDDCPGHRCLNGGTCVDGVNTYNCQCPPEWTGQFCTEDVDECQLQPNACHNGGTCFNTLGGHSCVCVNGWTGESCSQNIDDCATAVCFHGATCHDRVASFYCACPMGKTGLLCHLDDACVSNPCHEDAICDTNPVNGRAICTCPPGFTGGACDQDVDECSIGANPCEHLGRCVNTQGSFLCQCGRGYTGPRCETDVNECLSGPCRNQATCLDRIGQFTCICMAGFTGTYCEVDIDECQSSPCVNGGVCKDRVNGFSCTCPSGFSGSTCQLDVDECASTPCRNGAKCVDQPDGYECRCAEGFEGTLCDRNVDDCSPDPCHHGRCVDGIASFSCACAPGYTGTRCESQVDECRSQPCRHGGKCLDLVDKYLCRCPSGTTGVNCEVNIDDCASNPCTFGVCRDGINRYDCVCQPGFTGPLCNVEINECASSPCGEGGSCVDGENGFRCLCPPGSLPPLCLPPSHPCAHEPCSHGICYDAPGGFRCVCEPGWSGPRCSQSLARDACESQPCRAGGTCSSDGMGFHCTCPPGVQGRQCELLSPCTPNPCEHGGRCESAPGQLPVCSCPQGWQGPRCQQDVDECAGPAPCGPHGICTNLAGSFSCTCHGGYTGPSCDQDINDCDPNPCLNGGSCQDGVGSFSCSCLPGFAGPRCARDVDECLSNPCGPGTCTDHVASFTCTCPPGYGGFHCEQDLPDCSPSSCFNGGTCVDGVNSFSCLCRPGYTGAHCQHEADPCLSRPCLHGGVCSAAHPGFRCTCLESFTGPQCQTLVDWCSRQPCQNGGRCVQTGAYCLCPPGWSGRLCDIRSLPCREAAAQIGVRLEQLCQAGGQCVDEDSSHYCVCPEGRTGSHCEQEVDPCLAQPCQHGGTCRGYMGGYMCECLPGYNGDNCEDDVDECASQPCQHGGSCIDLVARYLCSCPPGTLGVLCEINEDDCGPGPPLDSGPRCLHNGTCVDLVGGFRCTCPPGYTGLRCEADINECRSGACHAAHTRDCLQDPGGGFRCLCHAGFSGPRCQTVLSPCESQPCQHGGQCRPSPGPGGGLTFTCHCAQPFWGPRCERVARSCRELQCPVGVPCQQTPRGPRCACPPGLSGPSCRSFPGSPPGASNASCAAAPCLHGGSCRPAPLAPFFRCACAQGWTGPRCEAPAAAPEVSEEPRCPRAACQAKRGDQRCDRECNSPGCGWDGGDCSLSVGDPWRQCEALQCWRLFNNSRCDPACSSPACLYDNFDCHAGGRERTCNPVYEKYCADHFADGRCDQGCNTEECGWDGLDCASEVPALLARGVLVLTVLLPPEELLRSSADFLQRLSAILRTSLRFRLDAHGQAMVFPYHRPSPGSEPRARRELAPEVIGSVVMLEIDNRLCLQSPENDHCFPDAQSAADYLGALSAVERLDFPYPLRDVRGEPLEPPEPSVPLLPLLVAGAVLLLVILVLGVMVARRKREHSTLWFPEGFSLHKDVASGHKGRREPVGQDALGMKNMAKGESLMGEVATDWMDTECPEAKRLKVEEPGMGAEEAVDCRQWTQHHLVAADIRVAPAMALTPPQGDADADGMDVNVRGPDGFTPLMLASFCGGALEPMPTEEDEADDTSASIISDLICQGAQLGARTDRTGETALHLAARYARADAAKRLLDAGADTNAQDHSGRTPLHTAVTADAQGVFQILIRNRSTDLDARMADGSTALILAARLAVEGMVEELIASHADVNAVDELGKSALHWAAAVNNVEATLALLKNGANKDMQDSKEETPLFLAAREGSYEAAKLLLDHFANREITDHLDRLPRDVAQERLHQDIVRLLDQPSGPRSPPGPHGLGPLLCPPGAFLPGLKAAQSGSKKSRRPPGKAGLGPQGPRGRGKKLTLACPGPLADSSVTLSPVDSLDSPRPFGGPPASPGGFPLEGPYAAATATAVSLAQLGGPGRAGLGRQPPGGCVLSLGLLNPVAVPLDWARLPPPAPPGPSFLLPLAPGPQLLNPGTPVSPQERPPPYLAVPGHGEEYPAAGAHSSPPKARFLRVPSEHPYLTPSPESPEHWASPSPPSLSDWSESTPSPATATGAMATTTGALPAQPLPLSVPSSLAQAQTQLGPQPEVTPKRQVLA

On to `CC(=O)n1cc(C(O)C2C=CC3C(=O)N(c4ccccc4)C(=O)C3N2Nc2ccccc2F)c2ccccc21` (stereo not given), for which the composite z-score in assay [1] is -0.146; in [2] it was 0.25; in [3] it was -0.0757; in [4], -0.274; in assay [5] it was 0.021; in [6], 1.69. In addition, the composite z-score in assay [7] is 1.02; in assay [9], -0.346; in assay [10], 0.0505; in assay [11] it was 0.799; in assay [15], 2.51; in assay [17] it was -0.138. The composite z-score in assay [18] is -0.872; in assay [19] it was -0.382; in assay [20], -0.146. The z-score in [8] is 0.625 (inactive); in assay [12], -0.626 (inactive); in assay [13], -0.169 (inactive); in [14] it was -1.6 (inactive); in assay [16], 1.01 (inactive).
On to `COc1ccc(CCNC(=O)[C@@]2(Sc3ccc(C)cc3)CC(=O)N(Cc3cc(C(F)(F)F)cc(C(F)(F)F)c3)[C@@H]2c2ccc(CO)cc2)cc1`, for which the composite z-score in [1] was 0.575; in [2] it was -0.748; in [3], -0.188; in assay [4], -0.498; in assay [5], -1.79; in [6], -0.854. Moreover, the composite z-score in assay [7] was -0.637; in [9] it was -0.498; in assay [10], 0.132; in assay [11], -0.772; in [15] it was 0.92; in assay [17], 0.344. Also, the composite z-score is -1.69 in assay [18], -1.26 in assay [19] and -0.213 in assay [20]. Further, the z-score in assay [8] was 0.522 (inactive); in assay [12] it was -1.11 (inactive); in assay [13], -0.912 (inactive); in assay [14] it was -0.683 (inactive); in assay [16] it was -0.466 (inactive).
As for `COCCOC(=O)N1C(=O)[C@@]2(c3cc(C#CC4(O)CCCCCC4)ccc31)[C@H](c1ccccc1OCCO)N1[C@H](c3ccccc3)[C@H](c3ccccc3)OC(=O)[C@H]1[C@@H]2C(=O)N1CCCCCCC1`, the composite z-score stood at 2.94 in assay [1]; 1.24 in assay [2]; 0.324 in assay [3]; 0.256 in assay [4]; 0.869 in [5]; 1.45 in [6]. Besides, the composite z-score in assay [7] amounted to 1.29; in assay [9] it was 2.73; in assay [10], 1.83; in [11], 1.54; in [15] it was 3.47; in [17], 1.31. Besides, the values for the composite z-score in [18], in assay [19] and in [20] were 1.75, 1.1 and -0.0351, respectively. The z-score is -0.926 (inactive) in [8]; 1.94 (inactive) in assay [12]; 1.26 (inactive) in [13]; 3.54 (inactive) in [14]; 0.0805 (inactive) in assay [16].
Regarding `COC(=O)[C@@]1(Cc2ccc(OC)cc2)[C@@H]2[C@@H](CC(=O)[C@H]2CC(=O)C(=O)N2CCCC2)CN1C(=O)c1ccccc1`, the composite z-score was 2.42 in assay [1]; 0.296 in assay [2]; 0.926 in [3]; 0.884 in assay [4]; 1.69 in assay [5]; 1.94 in assay [6]. Besides, the composite z-score turned out to be 1.24 in [7]; 2.67 in assay [9]; 2.65 in [10]; 0.281 in assay [11]; 2.6 in assay [15]; 1.76 in [17]. Besides, the composite z-score was determined as 0.156 in assay [18], 1.09 in [19] and 1.26 in assay [20]. For the same compound, the z-score in assay [8] is 1.31 (inactive); in assay [12], -0.347 (inactive); in assay [13], 0.304 (inactive); in assay [14] it was -0.0364 (inactive); in assay [16], -0.455 (inactive).
Turning to `CC(C)c1ccc(NN2C(C(O)C(C)C)C=CC3C(=O)N(c4ccccc4)C(=O)C32)cc1` (stereo not given), the composite z-score worked out at 0.733 in [1]; 0.237 in assay [2]; 0.225 in assay [3]; 0.707 in [4]; 1.55 in [5]; 1.92 in [6]. Besides, the composite z-score in [7] was 1.31; in [9], 1.3; in assay [10], -0.208; in assay [11], 1.56; in assay [15], 3.53; in assay [17], 0.633. The composite z-score is 0.284 in [18], 1.04 in assay [19] and 0.516 in assay [20]. For the same compound, the z-score in assay [8] was -0.0025 (inactive); in assay [12], 1.39 (inactive); in [13] it was 0.313 (inactive); in assay [14], 1.39 (inactive); in assay [16], -0.613 (inactive).
